Experiment [1] relates to MDA-MB-231. Description: cell viability relative to vehicle unstimulated control (fraction); higher = more viable cells. The following applies: pre-treatment time: 18 h then 24 h IFNg/TNF.
Experiment [2] relates to MDA-MB-231. Description: kynurenine production, fold change vs DMSO IFNg/TNF control; higher = more kynurenine produced (less inhibition). The settings on record: pre-treatment time: 18 h then 24 h IFNg/TNF. The gist of the method:
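MDA-MB-231 cells were seeded in 96-well plates at 7 × 10^4/well and, 24 h later, pre-treated for 18 h with each natural product in 0.1% DMSO. They were then stimulated for 24 h at 37°C with IFNγ (1 U/ml) and TNF (6.25 ng/ml). Supernatants were treated with trichloroacetic acid and p-dimethylaminobenzaldehyde and read at 492 nm against 0–100 μM standards. Kynurenine production is expressed as fold change over cytokine-stimulated vehicle wells on the same plate and, in the first screening round, averaged across duplicate plates.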

± gives the standard deviation of the averaged measurements.
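Throughout, for cell viability relative to vehicle unstimulated control: viability of the cells left after supernatant collection, read with Deep Blue dye added for 4 h, as absorbance at 570 nm minus 600 nm.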

`C=C(C)[C@H]1CC=C(C)C(=O)C1` [D(+)-carvone] (compound dose: 10 uM): the cell viability in the experiment with MDA-MB-231 [1] is 1 ± 0.026. In addition, in the experiment with MDA-MB-231 [2], the kynurenine production stood at 0.864 ± 0.022.
Turning to `C=CC(=C)CCC=C(C)CCC=C(C)C` [(E)-β-Farnesene] (compound dose: 10 uM), in the experiment with MDA-MB-231 [1], the cell viability amounted to 0.977 ± 0.015. Also, in the experiment on MDA-MB-231 [2], the kynurenine production stood at 0.723 ± 0.27.
For the compound `C=C1C[C@@]2(O)O[C@@]3(C[C@H]2C(C)C)[C@@H](C)CC[C@@H]13` [Curcumol] (compound dose: 10 uM), the cell viability with MDA-MB-231 [1] is 0.997 ± 0.034. Further, in the experiment on MDA-MB-231 [2], the kynurenine production was 0.833 ± 0.1.
On to `C=C1C[C@@]23CC[C@H]4[C@@](C)(CCC[C@@]4(C)C(=O)O)[C@@H]2CC[C@]1(O[C@@H]1O[C@@H](CO)[C@@H](O)[C@H](O)[C@@H]1O[C@@H]1O[C@@H](CO)[C@@H](O)[C@H](O)[C@@H]1O)C3` [Steviolbioside] (compound dose: 10 uM), for which the cell viability in the experiment with MDA-MB-231 [1] was 0.904 ± 0.19. Moreover, the kynurenine production with MDA-MB-231 [2] was 1.05 ± 0.44.
As to `C[C@H]1[C@H](C)CC[C@]2(C(=O)O)CC[C@]3(C)C(=CC[C@@H]4[C@@]5(C)CC[C@H](O)C(C)(C)[C@@H]5CC[C@]43C)[C@H]12` [Ursolic acid] (compound dose: 10 uM), the cell viability in the experiment with MDA-MB-231 [1] was found to be 0.973 ± 0.015. Besides, the kynurenine production with MDA-MB-231 [2] was 0.891 ± 0.21.
For `C[C@H](CC[C@@H](O[C@@H]1O[C@H](CO)[C@@H](O)[C@H](O)[C@H]1O)C(C)(C)O)[C@H]1CC[C@@]2(C)[C@@H]3CC=C4[C@@H](CC[C@H](O[C@@H]5O[C@H](CO)[C@@H](O)[C@H](O)[C@H]5O)C4(C)C)[C@]3(C)[C@H](O)C[C@]12C` [Mogroside IIe] (compound dose: 10 uM), in that order: 0.984 ± 0.089 and 0.934 ± 0.29.
For the compound `COC(=O)C1=CO[C@@H](O[C@@H]2O[C@H](CO)[C@@H](O)[C@H](O)[C@H]2O)[C@H]2[C@@H]1[C@H](O)C[C@]2(C)O` [Shanzhiside methyl ester] (compound dose: 10 uM), the cell viability in the experiment on MDA-MB-231 [1] stood at 1.007 ± 0.0034. Also, in the experiment with MDA-MB-231 [2], the kynurenine production is 0.998 ± 0.16.
As to `C[C@@H]1O[C@@H](O[C@H]2[C@H](OC(=O)[C@]34CCC(C)(C)C[C@H]3C3=CC[C@@H]5[C@@]6(C)C[C@H](O)[C@H](O[C@@H]7O[C@H](CO)[C@@H](O)[C@H](O)[C@H]7O)[C@](C)(CO)[C@@H]6CC[C@@]5(C)[C@]3(C)CC4)O[C@H](CO)[C@@H](O[C@@H]3OC[C@@H](O)[C@H](O)[C@H]3O)[C@@H]2O[C@@H]2OC[C@](O)(CO)[C@H]2O)[C@H](O)[C@H](O)[C@H]1O` [Polygalasaponin V] (compound dose: 10 uM), in the experiment with MDA-MB-231 [1], the cell viability was 0.992 ± 0.027. Also, in the experiment with MDA-MB-231 [2], the kynurenine production turned out to be 0.803 ± 0.068.
For `C[C@H]1[C@H](C)CC[C@]2(C(=O)O)CC[C@]3(C)C(=CC[C@@H]4[C@@]5(C)C[C@@H](O)[C@H](O)[C@@](C)(CO)[C@@H]5CC[C@]43C)[C@H]12` [Asiatic acid] (compound dose: 10 uM), in the experiment with MDA-MB-231 [1], the cell viability was found to be 1.01 ± 0.018. In the experiment on MDA-MB-231 [2], the kynurenine production came out at 0.85 ± 0.16.
For `CC1(C)CC[C@]2(C(=O)O)CCC3=C([C@@H](CCl)C[C@@H]4[C@@]5(C)C[C@H](O)[C@H](O)[C@@](C)(C(=O)O)[C@@H]5CC[C@@]34C)[C@@H]2C1` [Tenuigenin] (compound dose: 10 uM), in that order: 0.983 ± 0.068 and 0.952 ± 0.2.
In the case of `C/C=C1\C(=O)C[C@H]2[C@@H]3CCC4=CC(=O)CC[C@]4(C)[C@H]3CC[C@]12C` [Guggulsterone] (compound dose: 10 uM), the cell viability with MDA-MB-231 [1] was determined as 0.9378 ± 0.0046. For the same compound, the kynurenine production in the experiment with MDA-MB-231 [2] was 0.324 ± 0.043.
For `CC(=O)O[C@@H]1[C@@H](O)[C@H](O[C@H]2CC[C@]34C[C@]35CC[C@]3(C)[C@@H]([C@@]6(C)CC[C@@H](C(C)(C)O)O6)[C@@H](O)C[C@@]3(C)[C@@H]5C[C@H](O[C@@H]3O[C@H](CO)[C@@H](O)[C@H](O)[C@H]3O)[C@H]4C2(C)C)OC[C@H]1O` [Isoastragaloside II] (compound dose: 10 uM), in that order: 0.99 ± 0.011 and 0.968 ± 0.029.
Take `CC(=O)O[C@H]1/C(CO)=C\C[C@H]2[C@@H](/C=C(/C)C(=O)[C@@]3(OC(C)=O)C[C@H](C)[C@H](OC(=O)c4ccccc4)[C@H]13)C2(C)C` [Euphorbia factor L24] (compound dose: 10 uM): the cell viability in the experiment on MDA-MB-231 [1] is 1.09 ± 0.022. Besides, the kynurenine production in the experiment on MDA-MB-231 [2] was determined as 0.911 ± 0.078.
As for `CC(C)=C/C=C1\O[C@@H]2CC(C)=CC(=O)[C@@H]2[C@]1(C)O` [Bisabolangelone] (compound dose: 10 uM), the cell viability in the experiment with MDA-MB-231 [1] is 0.907 ± 0.0022. The kynurenine production in the experiment with MDA-MB-231 [2] is 0.711 ± 0.12.
With `CC(=O)O[C@]12C[C@H](C)[C@H](OC(=O)/C=C/c3ccccc3)[C@@H]1/C=C(/CO)CC[C@H]1[C@@H](/C=C(\C)C2=O)C1(C)C` [Euphorbia factor L22] (compound dose: 10 uM), the cell viability with MDA-MB-231 [1] stood at 1.11 ± 0.047. In addition, the kynurenine production in the experiment on MDA-MB-231 [2] turned out to be 0.964 ± 0.092.
Take `COC(=O)C1=CO[C@@H](O[C@@H]2O[C@H](CO)[C@@H](O)[C@H](O)[C@H]2O)[C@H]2[C@@H]1[C@H](O)C[C@]2(C)OC(C)=O` [Barlerin] (compound dose: 10 uM): the cell viability with MDA-MB-231 [1] was determined as 1.01 ± 0.02. In addition, the kynurenine production with MDA-MB-231 [2] came to 0.884 ± 0.11.
For `CC(C)=CCC[C@@H](C)CCO` [(R)-Citronellol] (compound dose: 10 uM), in that order: 1.029 ± 0.0012 and 0.824 ± 0.11.

These data come from the supplement of paper PMC13094657.
